Shown are actives, neighbours in structure and some others; about 1.6% of the full set was active somewhere.
dFosB act-1: activators of delta FosB homodimer, primary screen, biochemical, fluorescence polarization, TAMRA-CDK5 oligo, single point; Protein FosB (Mus musculus), P13346; purified delta FosB; percent of positive-control signal above neutral wells; activation, % at 25 µM; actives 0.99% (n = 340,000);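 active = mean activation above about 17%, with every replicate also reaching it, limit read from the data, passing the limit was not always enough; inconclusive = only one of the two conditions met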
B2AR ag: beta2AR agonists driving receptor internalization, primary screen, cell-based, FAP fluorogen, flow cytometry | Beta-2 adrenergic receptor (Homo sapiens), P07550 | Am2.2-beta2AR cells | response, % (test concentration not listed) | actives 0.43% (n = 340,000);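 active = response above a set limit, near 3 SD of response in nonfluorescent compounds, cut at about 42% in these data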
Target sequence (P07550 whole entry, looked up): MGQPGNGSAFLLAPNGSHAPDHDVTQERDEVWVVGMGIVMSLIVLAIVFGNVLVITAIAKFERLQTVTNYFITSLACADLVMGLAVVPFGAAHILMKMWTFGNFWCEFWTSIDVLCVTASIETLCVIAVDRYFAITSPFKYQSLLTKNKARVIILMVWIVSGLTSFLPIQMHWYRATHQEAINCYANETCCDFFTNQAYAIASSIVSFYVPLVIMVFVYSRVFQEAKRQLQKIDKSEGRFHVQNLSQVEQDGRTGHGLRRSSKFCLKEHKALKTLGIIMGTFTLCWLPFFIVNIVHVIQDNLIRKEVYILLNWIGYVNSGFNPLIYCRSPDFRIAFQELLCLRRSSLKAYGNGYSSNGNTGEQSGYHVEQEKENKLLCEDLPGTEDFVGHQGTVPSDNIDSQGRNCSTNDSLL
Bfl-1 A1 inh: caspase 3/7 activation in MEF A1-2A-BIM cells, primary screen, A1 inhibitor project, cell-based, luminescence, HTS; Caspase-Glo 3/7 luminescence, 3 h; percent of clofoctol response, vehicle zero; AID 2462, 2010; actives 0.066% (n = 330,000); caspase activation, % (test concentration not listed);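 active = over half of replicate activation scores above 10%, or exactly half above 10 with the replicate mean above 10; inconclusive = replicate mean below 10 yet half the replicates above 10; inactive = over half of replicates below 10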
Dyrk1A ADPGlo: rat Dyrk1A kinase inhibitors, primary screen, biochemical, single point, plate reader; Dual specificity tyrosine-phosphorylation-regulated kinase 1A (Rattus norvegicus), Q63470; ADP-Glo luminescence, NFATc1 peptide; inhibition, % at 12.5 µM; actives 0.43% (n = 310,000); in the data active = inhibition above about 50%;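 note: plate controls were vehicle with enzyme for no effect and no enzyme for full effect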
dFosB act-2: activators of mouse delta FosB DNA binding, confirmation, biochemical, fluorescence polarization, TAMRA-CDK5 oligo, cherry-picked samples. 2,400 tested, under 10 active. AID 588690, 2011. purified delta FosB; normalised: neutral wells 0, positive control 100. activation, % at 24.9 µM. shares compounds with dFosB act-1;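 active = highest replicate activation at or above 34% and every replicate reaching that threshold; inconclusive = meets only one of the two criteria; inactive = meets neither criterion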;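 note: higher polarization means more probe DNA bound by delta FosB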
The depositor's hits bear a star; ? = inconclusive; / = not tested or not shown.

SMILES | dFosB act-1 | B2AR ag | Bfl-1 A1 inh | Dyrk1A ADPGlo | dFosB act-2
Cc1ccc(-n2nnnc2SCC(=O)Nc2ncc(Cc3ccccc3Cl)s2)cc1 | 104.4* | -6.7 | 0.1 | 2.5 | 6.4
O=C(N/N=C/c1cccnc1)c1cccc(S(=O)(=O)Nc2cccc(Cl)c2)c1 | 30.7* | 17.8 | -5.8 | / | 1.2
Cc1cccc(OCc2nnc(SCC(=O)N3CCCCC3)o2)c1 | -7.8 | -0.9 | -0.2 | -2.9 | /
Nc1cc(Cl)ccc1C(=O)OCC(=O)NC1CCCCCCC1 | -2.8 | 6.5 | 0.2 | / | /
CC(=O)Nc1ccc(NC(=O)Nc2ccc3c(c2)N(C)C(=O)CS3)cc1 | -3.6 | -7.1 | -0.2 | 1.9 | /
COc1ccc(-c2cc(C(=O)Nc3cc(C)nn3-c3ccccc3)no2)cc1 | 22.6* | 12.7 | -0.1 | 4.9 | -2.7
CC(C)(C)C(=O)Nc1nnc(SCC(=O)NC2CC2)s1 | -0.8 | 2.4 | 0.8 | 2.5 | /
O=S(=O)(c1ccccc1F)N1CCN(c2nc(-c3cccnc3)nc3ccccc23)CC1 | -7.2 | 12.2 | -0.5 | / | /
CC12CCC(C(=NO)C1=O)C2(C)C (stereo not drawn) | 6.1 | 5.0 | / | / | /
CCOc1ccccc1NC(=O)c1cc(SC)ccc1Cl | -12.8 | -3.6 | 1.6 | -1.0 | /
O[C@@H]1COC(Nc2ccc(N=Nc3ccccc3)cc2)C[C@@H]1O (stereo partly drawn) | / | / | -3.0 | / | /
Cc1ccc(S(=O)(=O)N(C)C)cc1NC(=S)Nc1cccc2ccccc12 | -15.0 | -5.8 | 0.2 | 3.6 | /
COc1ccccc1C(=O)Nc1nc2cc3c(cc2s1)OCO3 | 5.7 | -6.5 | -5.6 | -3.1 | /
Cc1cc(C)c(-c2cc(NC(=O)COC(=O)c3ccc(NC(=O)CC#N)cc3)n(-c3ccccc3)n2)cc1C | 51.3* | 5.3 | -0.1 | -0.7 | 2.4
O=C(COc1c(Br)cc(Br)cc1Br)N/N=C/c1ccco1 | 30.5* | 8.3 | -0.2 | / | 4.9
Cc1cc2oc(=O)cc(CN3CCN(Cc4ccccc4)CC3)c2cc1O | 1.7 | 9.1 | -0.2 | 2.2 | /
Cc1onc(-c2ccccc2)c1C(=O)NC(=S)NNC(=O)c1cc(-c2ccc(F)cc2)n[nH]1 | 29.3* | 6.2 | 0.1 | 4.6 | -0.8
COc1ccc(CCn2c(=N)c(C(=O)NC3CCCC3)cc3c(=O)n4ccccc4nc32)cc1 | -13.8 | -13.5 | -0.7 | 3.1 | /
C#CCOCCOCCOCCNc1nc(N2CCN(C(=O)[C@H](CCCCN)n3cc([C@@H](N)CC(C)C)nn3)CC2)nc(N2CCN(C(=O)[C@H](CCCCN)n3cc([C@@H](N)CC(C)C)nn3)CC2)n1 | 18.8* | 3.7 | 0.1 | 0.5 | ?
Cc1ccccc1NC(=O)Cn1nc(C(=O)O)c2ccccc2c1=O | -4.0 | -13.8 | 0.3 | 3.8 | /
CC(C)CCN(C(=O)C1CSC2(C)CCC(=O)N12)c1c(N)n(Cc2ccccc2)c(=O)[nH]c1=O (stereo not drawn) | -6.6 | 2.4 | 0.5 | -2.5 | /
CCN1CCN(c2ccc(S(=O)(=O)N3CCCCC3)cc2N)CC1 | -1.9 | -2.3 | -1.4 | -0.4 | /
O=C(Cn1cnc2ccccc2c1=O)Nc1nc2ccccc2s1 | ? | -2.9 | 0.8 | -1.1 | /
O=C(Nc1ccc(N2CCCCC2)cc1)c1ccccc1 | -10.0 | -11.3 | -7.2 | 3.1 | /
COc1cc(NC(=O)c2ccccc2)ccc1NC(=O)c1cc2ccccc2o1 | -15.1 | -4.6 | -0.2 | -1.2 | /
SMILES | dFosB act-1 | B2AR ag | Bfl-1 A1 inh | Dyrk1A ADPGlo | dFosB act-2
C=CCSc1nnc(CCc2ccccc2)n1N | 5.2 | -3.7 | / | 6.6 | /
COc1ccc(NS(=O)(=O)c2ccc(OC)c(NC(=O)CNC(=O)c3ccc(OC)cc3)c2)cc1 | 38.7* | -2.1 | -0.3 | 0.9 | -3.6
CCOC(=O)c1cccc(NC(=O)Cn2c(CC(=O)NC)nc3ccccc32)c1 | 40.6* | 1.8 | 1.8 | 0.0 | 0.6
Cc1ccc(S(=O)(=O)Nc2cccc(-c3ccc4nncn4n3)c2)cc1 | 19.6* | 3.0 | 0.7 | -7.6 | -0.7
Cc1ccc(C(=O)OCC(=O)NC(C)c2ccccc2)s1 (stereo not drawn) | 2.5 | -1.0 | 0.6 | 2.7 | /
Cn1c(=O)c2c(SCC(=O)Nc3ccccc3F)nc(C3CC3)nc2n(C)c1=O | 23.7* | -4.8 | -0.3 | -1.7 | 0.5
Cc1cc(Cl)cc(Cl)c1OCCN1CCCC1 | -4.2 | 4.9 | 1.1 | 7.4 | /
COc1cccc(NC(=O)CN(C)C(=O)c2cc(S(=O)(=O)N3CCCCCC3)ccc2OC)c1 | -4.7 | 0.1 | 0.2 | -2.1 | /
COc1ccc(-c2cc3c(=O)n(CC(=O)NCc4ccc(Cl)cc4)ncn3n2)cc1 | -0.4 | 2.0 | -0.5 | 2.0 | /
CC(=O)C1=C(O)C(=O)N(c2ccc(Br)cc2)C1c1ccc(Cl)cc1 (stereo not drawn) | -7.7 | 3.1 | 0.3 | -4.5 | /
CCN(c1ccccc1)S(=O)(=O)c1ccc(C(=O)N(CCCN(C)C)c2nc3cc4c(cc3s2)OCO4)cc1 | 29.0* | 30.9 | 0.0 | 2.4 | -3.4
CN(CC(=O)NCc1ccco1)CC(=O)Nc1c(Cl)cccc1Cl | -15.8 | -4.5 | 0.8 | -6.3 | /
CN(C)CCCN1C(=O)c2cccc3cccc(c23)C1=O | 19.8* | -5.4 | -0.2 | 2.0 | 2.7
Cc1ccc(C)c(NC(=O)CN2C(=O)NC(CCc3ccccc3)C2=O)c1 (stereo not drawn) | 33.6* | -4.3 | -0.3 | -3.8 | 1.0
CC(C)C[C@H](NC(=O)N1CCn2c1nc1ccccc12)C(=O)N[C@@H](Cc1ccccc1)C(=O)O | -8.2 | -0.1 | 1.0 | -0.8 | /
C[C@H](NC(=O)[C@H]1N2C(=O)c3ccccc3C2SC1(C)C)C(=O)N1CCC[C@H]1C(=O)O (stereo partly drawn) | -1.9 | -7.7 | 0.4 | -0.7 | /
O=C(Cc1nnc(NC(=O)c2ccccc2)s1)N/N=C/c1cccc(O)c1 | 0.8 | 3.1 | -0.1 | 0.0 | /
O=C(OCCOCCN=C1NS(=O)(=O)c2ccccc21)c1ccccc1Br | -9.5 | 4.7 | 0.4 | 9.3 | /
Cc1cnc(NC(=O)c2ccc(-c3ccc([N+](=O)[O-])cc3)o2)s1 | 59.9* | 7.9 | 0.1 | 0.5 | 2.0
CC(C)C[C@@H](CN1CCC[C@@H]1CN1C(=O)C(=O)NC[C@@H]1Cc1ccccc1)N1C[C@H](Cc2ccccc2)N(CC2CCCCCC2)C(=O)C1=O | 34.6* | 21.6 | / | / | 4.8
CC(/C=C1\SC(=O)N(CC(=O)Nc2cccc(O)c2)C1=O)=C\c1ccccc1 | 24.2* | -5.0 | 0.1 | 3.9 | 2.7
c1ccc2c(-c3nn[nH]n3)cccc2c1 | 0.5 | -11.8 | -0.1 | -3.7 | /
CCc1cccc2c(C(=O)COC(=O)c3ccc(O)cc3)c[nH]c12 | 35.9* | 10.3 | 2.0 | 2.5 | 3.9
CC(=O)c1cccc(NC(=O)COC(=O)c2cccc(N3C(=O)c4ccccc4C3=O)c2)c1 | 0.5 | -7.2 | 0.9 | -2.3 | /
